Measurements as given in PubChem BioAssay (NCI).
Compounds without any hit were thinned out: in the full panel of roughly 83,000, 20% have a hit.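 Activity criterion: percent growth below 10, measured after cells in 96-well plates were exposed to a single compound concentration for 48 hours.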 Values without a mark were called inactive. The source made the active and inactive calls.

Legend:
Assay in all cases: NCI-60 one-dose screen, 48 h (100 = growth as untreated, 0 = no growth, -100 = all killed)
Conditions in all cases: 10 µM unless noted
NCI-H23 lung = test system: NCI-H23 lung
NCI-H226 lung = test system: NCI-H226 lung
NCI-H322M lung = test system: NCI-H322M lung
HOP-62 NSCLC = test system: HOP-62 NSCLC
NCI-H460 lung = test system: NCI-H460 lung
HOP-92 NSCLC = test system: HOP-92 NSCLC
NCI-H522 lung = test system: NCI-H522 lung
A549/ATCC NSCLC = test system: A549/ATCC NSCLC
786-0 renal = test system: 786-0 renal
COLO 205 colon = test system: COLO 205 colon

SMILES	growth (NCI-H23 lung)	growth (NCI-H226 lung)	growth (NCI-H322M lung)	growth (HOP-62 NSCLC)	growth (NCI-H460 lung)	growth (HOP-92 NSCLC)	growth (NCI-H522 lung)	growth (A549/ATCC NSCLC)	growth (786-0 renal)	growth (COLO 205 colon)
Oc1cccc2ccc(N/N=C/c3cc(CN4CCCCC4)c(O)c4ncccc34)nc12	-10.8% (active)	-30% (active)	25.5%	1.83% (active)	-40.3% (active)	36.9%	-16% (active)	-10.3% (active)	5.33% (active)	8.41% (active)
COC(=O)[C@]12CC[C@@H](C)[C@H](C)[C@@H]1C1=CC(=O)[C@@H]3[C@@]4(C)C[C@@H](OC(C)=O)[C@H](OC(C)=O)[C@@](C)(COC(C)=O)[C@@H]4C(=O)C[C@@]3(C)[C@]1(C)CC2	45.4%	41.8%	82.6%	58.2%	32.4%	18.1%	47.6%	42.5%	68.5%	39.5%
COc1ccc(C2=NN(c3nc(-c4ccc(OC)cc4)c(C#N)c(=O)n3C)C(=O)CC2)cc1	99.8%	86.1%	91.9%	105%	103%	77.9%	94.1%	104%	109%	109%
CCN1CCN(C(=O)[C@]23CCC(C)(C)C[C@@H]2C2=CC[C@@H]4[C@@]5(C)C/C(=C/c6ccncc6)C(=O)C(C)(C)[C@@H]5CC[C@@]4(C)[C@]2(C)CC3)CC1	-7.07% (active)	-42.8% (active)	27%	-66.9% (active)	-64.7% (active)	-11% (active)	-59% (active)	4.33% (active)	-73.6% (active)	-15.3% (active)
CC(=O)O[C@@H]1CCN2C(=O)N(C)c3ccccc3[C@@H]2C1	98.7%	109%	108%	104%	104%	111%	96.4%	95%	101%	114%
COc1cc2nc(Cl)nc(Nc3cccc(C(=O)/C=C/c4ccc(Cl)cc4)c3)c2cc1OC	80.9%	88.1%	83.1%	86.8%	91.3%	78.3%	77.6%	78.2%	64.8%	86.9%
COC(=O)[C@]12CC[C@@H](C(/C=C/c3cccnc3)=N/O)[C@@H]1[C@H]1CC[C@@H]3[C@@]4(C)CC(=C/c5cccnc5)/C(=N/O)C(C)(C)[C@@H]4CC[C@@]3(C)[C@]1(C)CC2	43.1%	13.7%	76.5%	60%	36.8%	54.4%	43.3%	44.6%	67.8%	18%
Cc1cc(Cl)nc(N(CCCNc2ccnc3cc(Cl)ccc23)Cc2ccco2)n1	8.17% (active)	24.1%	42.8%	25.7%	16.7%	-3.26% (active)	13.8%	29.2%	19.5%	-54.5% (active)
COc1cccc(-c2nn(-c3ccccc3)cc2-c2ccnc(NCCCO)c2)c1	51.5%	69.2%	66%	27.1%	18.4%	41.8%	18%	35.1%	48.7%	11.2%
Cn1cc(-c2csc(-c3cn(CCN)c4ccc(Br)cc34)n2)c2cccnc21	78.4%	85.1%	75.3%	67.2%	16.4%	45.9%	90.6%	37.5%	73.1%	-5.13% (active)
Cc1cc(Nc2ccc(F)cc2)nc(N2CCN(c3ccnc4cc(Cl)ccc34)CC2)n1	28.9%	57.5%	46.8%	59.8%	11.6%	-7.85% (active)	17.4%	29.8%	23.5%	-68% (active)
COc1cc(OC)c2c(c1)c1nc3cc(C)c(C)cc3nc1n2CCN(C)C	91.3%	90.5%	87.1%	79.4%	84.8%	81.7%	79.2%	80.4%	83.9%	74.9%
O=C1C(=O)N(CCCCn2cc(-c3ccccc3)nn2)c2ccccc21	101%	106%	103%	106%	99.9%	101%	100%	108%	102%	112%
